The panel holds about 79,000 compounds, 15% with a hit somewhere; the sample as a whole holds those more often. A number with no mark means an inactive call. Active and inactive are the calls of the source. Rule as the data show it: active = growth inhibition above about 70%; inactive = the rest.

Experiment [1] in a line: NCI Yeast Anticancer Drug Screen. Data for the rad50 strain (AID 155).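 Also: 0% = growth of vehicle-only cultures of the same strain.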 The note with it: S. cerevisiae rad50 strain growth inhibition; at 50.0 µM; hits give high values. The gist of the method: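 Genetically altered yeast (DNA repair pathway); compound treatment; growth inhibition vs vehicle ctrl.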
A short description of experiment [2]: NCI Yeast Anticancer Drug Screen. Data for the mec2-1 strain (AID 157). The following applies: S. cerevisiae mec2-1 strain, at 50.0 µM, hits give high values. The gist of the method:
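Using mec2-1 yeast: add compound, measure growth, express inhibition versus vehicle-treated cultures.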

Experiment [3] in a line: NCI Yeast Anticancer Drug Screen. Data for the sgs1 mgt1 strain (AID 161).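 Also: 0% = growth of cultures given vehicle only.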 The following applies: S. cerevisiae sgs1 mgt1 strain, at 50.0 µM, hits give high values. The gist of the method:
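This yeast growth screen uses a strain with defined DNA-repair lesions; compound-treated growth is compared with vehicle-treated growth.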

Experiment [4] in a line: NCI Yeast Anticancer Drug Screen. Data for the cln2 rad14 strain (AID 165).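 Also: 0% = growth equal to vehicle treated cultures.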 The note with it: S. cerevisiae cln2 rad14 strain, at 50.0 µM, hits give high values. The gist of the method: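 Yeast strain cln2 rad14, bearing defects in cell cycle control and DNA repair, serves as the test system; values reflect growth inhibition compared with vehicle.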
Experiment [5] can be described thus: NCI Yeast Anticancer Drug Screen. Data for the bub3 strain (AID 167). The following applies: S. cerevisiae bub3 mutant strain, at 50.0 µM, hits give high values. Put shortly: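 Yeast carrying a defined mutation is treated with each compound, and growth is compared with that of vehicle-exposed cells to give inhibition.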
The nature of experiment [6]: NCI Yeast Anticancer Drug Screen. Data for the mlh1 rad18 strain (AID 175). The following applies: S. cerevisiae mlh1 rad18 strain growth inhibition; at 50.0 µM; hits give high values. Put shortly:
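Steps: expose repair-defective yeast to compound; measure growth; express inhibition against vehicle-treated controls.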

Turning to `CSC1(SC)CCCCCCCCCCC1`, the growth inhibition in experiment [1] is -19.8%; in experiment [2], -17.2%; in experiment [3] it was -17.9%; in experiment [4], -15.9%; in experiment [5], -34.9%; in experiment [6], -29.4%.

For `COC(=O)C(S)(NC(C)=O)C(C)C` (stereo unspecified), the growth inhibition in experiment [1] is 0.2%; in experiment [2], -10.5%; in experiment [3], -1.25%; in experiment [4] it was -30.4%; in experiment [5], -18.8%; in experiment [6], 16.1%.

Turning to `Cc1ccc2nc3c(C)cc(=O)cc-3sc2c1`, the growth inhibition in experiment [1] was 41.1%; in experiment [2], 34.6%; in experiment [3] it was 36.5%; in experiment [4], 44.9%; in experiment [5], 74.5% (active); in experiment [6], 43.6%.

Regarding `COc1ccc(C2OC(=O)C(=O)C2=O)cc1OC` (stereo unspecified), the growth inhibition in experiment [1] is -25.9%; in experiment [2], -25.4%; in experiment [3], -8.45%; in experiment [4] it was -17.4%; in experiment [5] it was 8.7%; in experiment [6], -8.65%.

For the compound `CC(=O)Oc1cc(C(C)C)c(OCCN(C)C)cc1C`, the growth inhibition in experiment [1] was -0.15%; in experiment [2], 10.3%; in experiment [3] it was 0.45%; in experiment [4] it was -3.6%; in experiment [5], -0.5%; in experiment [6], -4.1%.

As to `COC1OC(CO)C(O)C(OC(C)=O)C1NC(=O)N(CCCl)N=O` (stereo unspecified), the growth inhibition was -4.9% in experiment [1]; -13.4% in experiment [2]; -6.2% in experiment [3]; 7.4% in experiment [4]; -7.65% in experiment [5]; -8.75% in experiment [6].

Regarding `C=C(CBr)CCCOCc1ccccc1`, the growth inhibition in experiment [1] is 10.8%; in experiment [2], -7.25%; in experiment [3], -7.15%; in experiment [4], 2.1%; in experiment [5] it was -5.35%; in experiment [6], -7.55%.

`C=CCNC(=S)Nc1c(C)cc(C)cc1C`: the growth inhibition was 7.2% in experiment [1]; 8.4% in experiment [2]; 9.65% in experiment [3]; -51.4% in experiment [4]; 4.3% in experiment [5]; 12.2% in experiment [6].

Regarding `O=C(Nc1ccc(Cl)cc1)OCc1ccco1`, the growth inhibition is 2.2% in experiment [1]; 24.1% in experiment [2]; 24.4% in experiment [3]; -12.4% in experiment [4]; 17.8% in experiment [5]; 16.8% in experiment [6].

As for `CCOc1ccccc1NC(=O)Nc1cccc(C(F)(F)F)c1`, the growth inhibition in experiment [1] is 68.8%; in experiment [2], 60.5%; in experiment [3] it was 76% (active); in experiment [4], 72.3% (active); in experiment [5], 76% (active); in experiment [6], 88.9% (active).

On to `CC(C)CCCC(C)C1CCC2C3CCC4CC(=O)/C(=C\O)CC4(C)C3CCC12C` (stereo unspecified), for which the growth inhibition is 70.3% (active) in experiment [1]; 51.5% in experiment [2]; 79.4% (active) in experiment [3]; 38.6% in experiment [4]; 25.6% in experiment [5]; 67.2% in experiment [6].

`COC(=O)c1cccc2c1-c1ccccc1C2=O`: the growth inhibition was 9.25% in experiment [1]; 11.9% in experiment [2]; -18.4% in experiment [3]; 5% in experiment [4]; 14% in experiment [5]; 11.6% in experiment [6].

In the case of `Nc1c(Cl)cc2c(c1Br)C(=O)c1ccccc1C2=O`, the growth inhibition is 13.7% in experiment [1]; -3.5% in experiment [2]; 1.1% in experiment [3]; 23.4% in experiment [4]; 11.9% in experiment [5]; 19.5% in experiment [6].

Take `CC(CCc1ccccc1)N(C)C(=O)CNC(=O)CN1C(=O)c2ccccc2C1=O` (stereo unspecified): the growth inhibition in experiment [1] was -18.9%; in experiment [2], 1.35%; in experiment [3], 6.85%; in experiment [4], -1.25%; in experiment [5], -15.1%; in experiment [6] it was -6.9%.

`Cc1cc(Cl)c2c(c1)C(=O)C(C)C2.[Cu+2]` (stereo unspecified): the growth inhibition was -13.1% in experiment [1]; -10.2% in experiment [2]; -18.8% in experiment [3]; -26.4% in experiment [4]; -6.65% in experiment [5]; -6.2% in experiment [6].

Consider `CCCCCC(C)(O)CCC` (stereo unspecified), for which the growth inhibition was -5.9% in experiment [1]; -6.65% in experiment [2]; 3.65% in experiment [3]; -3.45% in experiment [4]; 6.9% in experiment [5]; -3.55% in experiment [6].

For `CC(=O)OCc1ccc([N+](=O)[O-])cc1`, the growth inhibition in experiment [1] is -1.65%; in experiment [2], 0.25%; in experiment [3], -8.8%; in experiment [4], 8.05%; in experiment [5] it was -6.05%; in experiment [6], 6.1%.

`O=C(CBr)Nc1ccccc1[N+](=O)[O-]`: the growth inhibition is 8.3% in experiment [1]; -1.35% in experiment [2]; 5.8% in experiment [3]; 0.4% in experiment [4]; 6.05% in experiment [5]; -5.4% in experiment [6].

Turning to `COC1C(=O)OC(=O)C1OC` (stereo unspecified), the growth inhibition in experiment [1] is -73%; in experiment [2], -15.1%; in experiment [3], -1.05%; in experiment [4], -24.7%; in experiment [5] it was -8.55%; in experiment [6], 14.9%.

For the compound `COc1ccc(Cl)cc1C(O)CN1CCCCC1` (stereo unspecified), the growth inhibition in experiment [1] is -8.35%; in experiment [2] it was -11.9%; in experiment [3], -11.2%; in experiment [4] it was -37.5%; in experiment [5], 0.45%; in experiment [6], -6.3%.

As for `O=C(Cc1ccccc1)Nc1cccc2ccccc12`, the growth inhibition is 6.15% in experiment [1]; 1.7% in experiment [2]; 0.8% in experiment [3]; 1% in experiment [4]; 22.9% in experiment [5]; 0.9% in experiment [6].

For the origin of these results see PubChem BioAssay (NCI).
